# High-throughput results from PubChem BioAssay.
# PI5P4Ka inh: qHTS for Inhibitors of phosphatidylinositol 5-phosphate 4-kinase (PI5P4K). PI5P4Kalpha enzyme, ADP-Glo luminescence, 60 min; stronger effect = lower value. 330,000 compounds, 1.2% hits. max response, %. AID 652105, 2013. Phosphatidylinositol 5-phosphate 4-kinase type-2 alpha (Homo sapiens), P48426; active = max response of -50% or lower; inconclusive = between -30% and -50%; inactive = -30% or higher; also: value at the top dose of about 77 µM; % is scaled to controls: 0 for no effect and ±100 for the full control effect
#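 Enzyme plus substrate dispensed, test compounds pinned in, then ATP (5 microM final) added. After 60 min at RT, ADP-Glo reagent 1 for 45 min and reagent 2 for 30 min preceded luminescence imaging.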
# Pol iota inh: qHTS for Inhibitors of Polymerase Iota; Pol iota fluorescent replication assay, 10 min; Potency, µM (series often up to 115 µM), inactives show top-dose activity, negative = inhibition, usual class: inhibitors; 390,000 compounds, 1% hits; also: potency is read from the fitted curve at half-maximal effect
#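 Pol iota at 10 nM preincubated 15 min with compounds at room temperature; reaction started with fluorescent substrate, 50 nM final. Fluorescence read kinetically at 0 and 10 min; buffer-only wells as negative control.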
# POLB inh: qHTS Assay for Inhibitors of DNA Polymerase Beta | P06746 | Pol beta primer extension/strand displacement, fluorescence kinetic | Potency, µM (titrated, usually from 114 µM), for the others: at the top dose activity change, negative = inhibition, most hits filed as inhibitors | 340,000 compounds, 1.3% hits; also: potency is read from the fitted curve at half-maximal effect; % is scaled to controls: 0 for no effect and ±100 for the full control effect
#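 Kinetic readout of DNA synthesis with strand displacement by Pol beta. Compound and 10 nM enzyme sit 15 min at room temperature; 50 nM substrate starts the reaction, read immediately and at 10 min.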
# Pol eta inh-1: qHTS for Inhibitors of Polymerase Eta; DNA polymerase eta (Homo sapiens), Q9Y253; recombinant Pol eta, fluorescent DNA replication assay; Potency, µM (titrated, usually from 114 µM), for inactives: at the highest dose activity change, negative = inhibition, most hits filed as inhibitors; 390,000 compounds, 1.2% hits; also: potency is read from the fitted curve at half-maximal effect; % is scaled to controls: 0 for no effect and ±100 for the full control effect
# Target sequence (Q9Y253 whole entry, looked up): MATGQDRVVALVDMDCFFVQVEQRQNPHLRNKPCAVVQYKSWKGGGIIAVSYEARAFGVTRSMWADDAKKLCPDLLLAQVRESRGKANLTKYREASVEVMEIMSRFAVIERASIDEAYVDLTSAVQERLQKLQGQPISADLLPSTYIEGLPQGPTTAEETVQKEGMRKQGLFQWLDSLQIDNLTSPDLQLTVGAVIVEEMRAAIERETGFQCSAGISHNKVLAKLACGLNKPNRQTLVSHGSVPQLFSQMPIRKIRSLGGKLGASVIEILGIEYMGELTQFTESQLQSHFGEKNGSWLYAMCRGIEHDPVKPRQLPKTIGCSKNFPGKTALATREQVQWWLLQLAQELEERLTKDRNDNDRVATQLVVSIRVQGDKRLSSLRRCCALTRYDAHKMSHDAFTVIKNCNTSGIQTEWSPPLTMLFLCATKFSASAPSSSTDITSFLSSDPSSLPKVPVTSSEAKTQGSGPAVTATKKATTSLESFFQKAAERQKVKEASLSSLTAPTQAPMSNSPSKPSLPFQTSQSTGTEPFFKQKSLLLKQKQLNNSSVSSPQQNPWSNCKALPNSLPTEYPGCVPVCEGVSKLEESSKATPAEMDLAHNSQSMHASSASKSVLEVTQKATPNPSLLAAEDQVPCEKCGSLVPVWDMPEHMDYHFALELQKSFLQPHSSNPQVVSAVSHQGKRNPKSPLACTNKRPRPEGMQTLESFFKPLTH
#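 Pol eta at 10 nM preincubated with compounds 15 min at room temperature; reaction started with fluorescent substrate (50 nM final) and read kinetically at 0 and 10 min.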
# WRN helicase inh: qHTS for Inhibitors of WRN Helicase; WRN helicase unwinding, fluorescent forked duplex, kinetic; 360,000 compounds, 0.46% hits; Bifunctional 3'-5' exonuclease/ATP-dependent helicase WRN (Homo sapiens), Q14191; Potency, µM (top dose mostly 114 µM), inactives show at the highest dose activity change, negative = inhibition, usual class: inhibitors; also: potency is read from the fitted curve at half-maximal effect; % is scaled to controls: 0 for no effect and ±100 for the full control effect; nearly all actives have a fitted effect of over 55% in size
#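 Primary qHTS, 1536-well format. 20 nM WRN + compound, 15 min RT; start with 100 nM forked fluorophore/quencher duplex, 2 mM ATP (final); kinetic read ex 525/em 598 nm.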
# Pol kappa inh-1: qHTS for Inhibitors of Polymerase Kappa; DNA polymerase kappa (Homo sapiens), Q9UBT6; purified Pol kappa, fluorescent DNA synthesis assay, 10 min; Potency, µM (highest dose often 107 µM), for the others: at the top dose activity, negative = inhibition, usual class: inhibitors; 400,000 compounds, 0.53% hits; also: potency is read from the fitted curve at half-maximal effect; % is scaled to controls: 0 for no effect and ±100 for the full control effect
#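 Kinetic fluorescence readout at 0 and 10 min followed reaction start with substrate at 50 nM final. Beforehand, enzyme (10 nM Pol kappa) stood 15 min with compound at room temperature; buffer-only wells were negative controls.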
# PGK validate: qHTS for inhibitors of Phosphogylcerate Kinase: Hit Validation Screen; shares compounds with Pol kappa inh-1; 500 compounds, 79% hits; Potency, µM (series often up to 57.5 µM), inactives show at the highest dose activity change, negative = inhibition, hits mostly inhibitors; TbPGK coupled GAPDH assay, Kinase-Glo luminescence; AID 686980, 2013; also: potency is read from the fitted curve at half-maximal effect; % is scaled to controls: 0 for no effect and ±100 for the full control effect; nearly all actives have a fitted effect of over 65% in size
# POLI cherry-pick: qHTS for Inhibitors of Polymerase Iota: Confirmatory Assay for Cherry-picked Compounds; shares compounds with Pol kappa inh-1; Pol iota primer extension, TAMRA/BHQ fluorescence; Potency, µM, actives largely listed as inhibitors; 1,500 compounds, 77% hits; also: potency is read from the fitted curve at half-maximal effect
# Pol kappa inh-2: qHTS for Inhibitors of Polymerase Kappa: Confirmatory Assay for Cherry-picked Compounds | shares compounds with Pol eta inh-1 | purified Pol-kappa, fluorescent strand-displacement substrate | Potency, µM, most hits filed as inhibitors | 920 compounds, 76% hits | AID 720501, 2013; also: potency is read from the fitted curve at half-maximal effect
# Pol eta inh-2: qHTS for Inhibitors of Polymerase Eta: Confirmatory Assay for Cherry-picked Compounds; shares compounds with Pol eta inh-1; Pol eta primer extension, TAMRA/BHQ fluorescence, 10 min; Potency, µM, hits mostly inhibitors; 2,600 compounds, 64% hits; AID 720502, 2013; also: potency is read from the fitted curve at half-maximal effect
# * hit, by the source's call; ? = inconclusive; · = not tested or not shown; [ ] = dose if it differs, or a comment. Rows were chosen to be rich in hits. Some 2.8% of all compounds tested hit in one or more screens of this group. Unless noted, calls follow the shape of the dose curve; as a rule, active = well fitted curve in the direction sought with a large enough effect; inconclusive = small, poorly fitted or top-dose-only effect, or another doubt; inactive = no such curve, though single readings can be large; an effect the other way counts as inactive or inconclusive.
SMILES,PI5P4Ka inh,Pol iota inh,POLB inh,Pol eta inh-1,WRN helicase inh,Pol kappa inh-1,POLI cherry-pick,Pol eta inh-2,others
O=C(CSc1ncn(-c2ccccc2)n1)Nc1nc2ccccc2s1,·,-16%[58.9 µM],-22%,-17%,-2%,-12%,·,·,
N#C/C(=C/c1cccn1-c1cccc(C(=O)O)c1)c1ccc(Cl)cc1,-20,20µM*,8.9µM*,50µM*,-10%[11.6 µM],?,75*,?,Pol kappa inh-2=75*
O=C(CSc1c(Cl)cccc1Cl)NC1CCCc2ccccc21 (stereo unspecified),?,?,?,?,-8%,0%,·,·,
COc1ccc(NC(=O)CSC2=Nc3ccccc3C3=NC(CC(=O)NCCc4ccccc4)C(=O)N23)cc1 (stereo unspecified),·,5%,25%,-3%,·,-5%[60.1 µM],·,·,
COc1ccc(/C=C/C(=O)NC(=S)Nc2cc([N+](=O)[O-])ccc2O)cc1OC,-25,16µM*,18µM*,25µM*,-12%[11.6 µM],?,75*,30*,
O=C(NNC(=O)c1ccccc1Br)c1ccc2nc[nH]c2c1,?,?,22µM*,22µM*,-24%,?,?,54*,
C=C(C)C(=O)Nc1cccc(C2=NOC3(C2)C[C@@H](C(N)=O)N(C(=O)CC(c2ccccc2)c2ccccc2)C3)c1 (stereo partly specified),?,?,13µM*,4µM*,?,35µM*,75*,30*,PGK validate=3.3µM*
CCOc1cc(/C=N/Nc2ncnc(Cl)c2N)ccc1O,-8,9%,?,-30%,-23%,-25%,·,·,
COc1ccccc1CNC(=O)CCn1cnc2ccccc2c1=O,·,?,11µM*,50µM*,·,-3%[60.1 µM],?,54*,Pol kappa inh-2=?
CCOc1ccc(NS(=O)(=O)c2ccc3[nH]cc(C(=O)N(C)Cc4ccccc4)c(=O)c3c2)cc1,·,?,5%,-3%,·,-17%[60.1 µM],·,·,
Cn1cnnc1SCC(=O)Nc1sc2c(c1C(N)=O)CCC2,·,?,14µM*,22µM*,13µM*,?,67*,43*,
O=C(NCCOC(=O)c1ccc(Cl)cc1)c1cccnc1,·,-14%,23%,-5%,-23%,-6%,·,·,
Cc1cc(C(=O)Nc2ccc(Cl)cc2)c(C)n1-c1ccccc1,2,136%,0%,-25%,-21%,-10%,·,·,
O=C(Nc1cccc(Cl)c1)C1CCCN(c2nn3cc(-c4ccc(F)cc4)nc3s2)C1 (stereo unspecified),·,16%,13%,0%,·,-4%,·,·,
